The source of these data is PubChem BioAssay (NCI).

Some test systems named below: EKVX NSCLC; SN12C renal; UO-31 renal; TK-10 renal; ACHN renal; CAKI-1 renal; A498 renal; CCRF-CEM leukemia; MOLT-4 leukemia; SR leukemia.
Holding throughout (experiment): NCI-60 one-dose screen, 48 h (100 = growth as untreated, 0 = no growth, -100 = all killed)
Settings in all cases: 10 µM unless noted

The panel holds about 83,000 compounds, 20% with a hit somewhere; the sample as a whole holds those more often.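 48-hour exposure, single concentration, 96-well plates; percent growth endpoint where 0 means no net growth. Active: below 10.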 Values without a mark were called inactive. Active and inactive are the calls of the source.

Take `CCN(CC)c1ccc(N=Nc2cc(Cl)ccc2Cl)c(NC(=O)CCC(=O)O)c1`: the growth in the assay with EKVX NSCLC was 79.7%; in the assay with SN12C renal, 91.4%; in the assay with UO-31 renal it was 60.9%; in the assay on TK-10 renal, 121%; with ACHN renal, 88.8%; in the assay on CAKI-1 renal, 93.4%. Moreover, the growth is 80.1% with A498 renal, 103% with CCRF-CEM leukemia, 95.1% with MOLT-4 leukemia and 98.4% in the assay with SR leukemia.
On to `COc1ccc(C2=NN(C(C)=O)C(c3cc(OC)c(OC)c(OC)c3)C2)cc1` (stereo not given), for which the growth in the assay on EKVX NSCLC is 95.2%; in the assay on SN12C renal it was 109%; in the assay with UO-31 renal it was 80%; in the assay with TK-10 renal, 152%; in the assay with ACHN renal it was 104%; in the assay with CAKI-1 renal, 100%. The growth with A498 renal is 96.5%; in the assay with CCRF-CEM leukemia, 75.5%; in the assay on MOLT-4 leukemia, 118%; in the assay on SR leukemia it was -9.78% (active).
With `COc1cc(C2NC(c3ccc(Cl)cc3)C(C)/C(=N/NC(N)=S)C2C)cc(OC)c1OC` (stereo not given), the growth in the assay with EKVX NSCLC is 107%; in the assay with SN12C renal, 94.7%; with UO-31 renal, 76.7%; in the assay with TK-10 renal, 103%; in the assay with ACHN renal, 93.2%; in the assay with CAKI-1 renal, 51.1%. The growth in the assay with A498 renal is 129%; with CCRF-CEM leukemia, 89.8%; in the assay with MOLT-4 leukemia, 70.7%; with SR leukemia, 98.6%.
On to `O=C(CCc1nnc(Cn2cncn2)o1)c1nc2ccccc2[nH]1`, for which the growth with EKVX NSCLC was 116%; with SN12C renal, 92.6%; in the assay on UO-31 renal it was 92.4%; in the assay on TK-10 renal, 108%; in the assay on ACHN renal it was 113%; in the assay with CAKI-1 renal, 102%. Also, the growth is 96% in the assay on A498 renal, 96.4% with CCRF-CEM leukemia, 92.4% in the assay with MOLT-4 leukemia and 82% in the assay on SR leukemia.
With `Fc1ccc(-c2nnc(/C=C/c3cn(-c4ccccc4)nc3-c3ccccc3)o2)cc1`, the growth in the assay on EKVX NSCLC is 103%; in the assay on SN12C renal, 84.1%; with UO-31 renal, 84.1%; in the assay with TK-10 renal it was 107%; in the assay on ACHN renal, 90.9%; in the assay with CAKI-1 renal it was 84.3%. Further, the growth with A498 renal was 111%; in the assay with CCRF-CEM leukemia it was 97.1%; in the assay on MOLT-4 leukemia it was 99.3%; in the assay on SR leukemia, 65.7%.
With `O=C(Cn1ccnc1)NC(c1ccccc1)c1ccccc1`, the growth was 97.5% in the assay with EKVX NSCLC; 97% in the assay with SN12C renal; 89.5% in the assay on UO-31 renal; 97.5% in the assay on TK-10 renal; 91.9% in the assay with ACHN renal; 96.7% in the assay with CAKI-1 renal. Further, the growth in the assay on A498 renal is 67.6%; with CCRF-CEM leukemia, 108%; in the assay on MOLT-4 leukemia, 107%; in the assay on SR leukemia, 98.4%.
As to `C=C(C)[C@@H]1C[C@H](O)Cc2cc(Cl)cc(Cl)c2N1`, the growth with EKVX NSCLC was 84.3%; in the assay with SN12C renal, 96.9%; in the assay with UO-31 renal it was 81.4%; with TK-10 renal, 98.7%; in the assay on ACHN renal, 95.9%; with CAKI-1 renal, 91.6%. In addition, the growth with A498 renal is 87.2%; with CCRF-CEM leukemia, 103%; with MOLT-4 leukemia it was 88.3%; in the assay on SR leukemia it was 108%.
With `CC(C)[C@]12O[C@H]1[C@@H]1O[C@]13[C@]1(O[C@H]1C[C@H]1C4=C(CC[C@@]13C)C(=O)OC4)[C@@H]2OC(=O)CN(C)C`, the growth was -26.9% (active) in the assay on EKVX NSCLC; 29.1% with SN12C renal; -5.89% (active) in the assay with UO-31 renal; 4.34% (active) with TK-10 renal; 9.59% (active) with ACHN renal; -48.5% (active) in the assay on CAKI-1 renal. Besides, the growth in the assay on A498 renal was -36.4% (active); in the assay with CCRF-CEM leukemia, 12.4%; in the assay with MOLT-4 leukemia, -11.7% (active); with SR leukemia, -2.85% (active).
In the case of `OC(Cc1cccnc1)c1ccccc1` (stereo not given), the growth with EKVX NSCLC was 113%; in the assay on SN12C renal, 99.3%; in the assay with UO-31 renal, 93.3%; in the assay on TK-10 renal, 109%; in the assay with ACHN renal, 101%; in the assay with CAKI-1 renal, 119%. The growth with A498 renal is 86.5%; in the assay on CCRF-CEM leukemia, 80.2%; with MOLT-4 leukemia, 94.3%; in the assay with SR leukemia it was 92.6%.
On to `COC(=O)CCC1=C(C)/C(=C/c2[nH]c(-c3ccc[nH]3)cc2OC)N=C1C`, for which the growth with EKVX NSCLC is 46.4%; in the assay with SN12C renal, 34.8%; in the assay on UO-31 renal, -50.9% (active); with TK-10 renal, 28.1%; in the assay with ACHN renal it was 8.35% (active); in the assay on CAKI-1 renal it was 11.1%. Moreover, the growth in the assay with A498 renal is 66.8%; with CCRF-CEM leukemia, -23.6% (active); in the assay with MOLT-4 leukemia it was -28.3% (active); with SR leukemia it was -32.1% (active).
As to `O=C(Nc1ccc(Cl)cc1)Nc1ccc(Nc2nncc3ccccc23)cc1`, the growth is 20.6% in the assay on EKVX NSCLC; 26.4% in the assay with SN12C renal; 19% with UO-31 renal; 32% in the assay on TK-10 renal; 22.4% in the assay on ACHN renal; 20.6% with CAKI-1 renal. Besides, the growth in the assay on A498 renal is 24.5%; in the assay on CCRF-CEM leukemia, 13.1%; in the assay with MOLT-4 leukemia it was -1.61% (active); with SR leukemia it was 17.5%.
`Clc1ccc2c(Nc3ccc4oc(NCCN5CCCC5)nc4c3)ccnc2c1`: the growth with EKVX NSCLC was 104%; with SN12C renal, 83.7%; with UO-31 renal, 66.2%; with TK-10 renal, 103%; with ACHN renal, 98.2%; in the assay with CAKI-1 renal, 94.1%. The growth in the assay with A498 renal is 90.6%; in the assay on CCRF-CEM leukemia it was 70.2%; in the assay with MOLT-4 leukemia, 66.6%; with SR leukemia it was 1.43% (active).
`CCC(=O)Nc1ccccc1C#C/C=C\C#Cc1ccccc1C(F)(F)F`: the growth with EKVX NSCLC is 52.7%; in the assay with SN12C renal, 58.8%; with UO-31 renal it was 22.4%; in the assay on TK-10 renal, 75%; in the assay with ACHN renal it was 53.4%; in the assay with CAKI-1 renal it was 45%. In addition, the growth in the assay on A498 renal is 11.8%; in the assay with CCRF-CEM leukemia, 39.1%; in the assay with MOLT-4 leukemia, 74.2%; with SR leukemia, 117%.
In the case of `COc1cccc(-c2nnc(N)o2)c1`, the growth is 100% with EKVX NSCLC; 97.2% in the assay with SN12C renal; 97.1% with UO-31 renal; 121% in the assay on TK-10 renal; 103% with ACHN renal; 98.4% in the assay with CAKI-1 renal. Besides, the growth was 97.8% in the assay on A498 renal, 103% in the assay with CCRF-CEM leukemia, 110% in the assay on MOLT-4 leukemia and 124% with SR leukemia.
